Test results taken from PubChem BioAssay (NCI).
The panel holds about 83,000 compounds, 20% with a hit somewhere; the sample as a whole holds those more often.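 Cell lines were cultured in 96-well plates, exposed to a single compound concentration, and assessed for percent growth 48 hours later.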 Unmarked numbers belong to inactive results. The source made the active and inactive calls. Rule for the calls: active = growth percent below 10; inactive = the rest.

System: NCI-H226 lung
Assay: NCI-60 one-dose screen, 48 h (100 = growth as untreated, 0 = no growth, -100 = all killed)
Conditions: 10 µM unless noted

Compared with `CN1CCN(c2nc(-c3csc(-c4cccs4)n3)cc3ccccc23)CC1`, `Brc1ccc2c(c1)c(-c1nc(-c3c[nH]c4ncccc34)cs1)cn2CCCN1CCCCC1` is lower in growth: 94.5% for the first, 71.2% for the second.

First: O=C(O[C@@H]1Cc2c(O)cc(O)cc2O[C@@H]1c1cc(O)c(O)c(O)c1)c1cc(O)c2c(c1)OCO2
Second: COc1cc(-c2cc3ncccc3c3[nH]c(=O)c4cccnc4c23)cc(OC)c1OC
The growth of the first is higher: 93% for the first, 28.3% for the second.

Going from `C/C(Cc1ccc(Cl)cc1)=C(/c1ccc(Cl)cc1)c1ccc(OCCN2CCCC2)cc1` to `CN(CSc1ccc(Cl)cc1)c1ccc(CSc2ccc(Cl)cc2)cc1`, the growth falls from 96.4% to 43.3%.

Compared with `Cc1cc(N(CCCNc2ccnc3cc(Cl)ccc23)Cc2ccco2)nc(N2CCOCC2)n1`, `Cc1ccccc1-c1nc(C(Cl)Cl)nc2cc(-c3ccccc3)nn12` is lower in growth: 82.7% for the first, 75.3% for the second.

Going from `Cn1c(/C(C#N)=C/c2ccc3ccccc3c2)cc2ccccc21` to `COc1ccc(/C=C(\C#N)c2cc3ccccc3n2S(C)(=O)=O)cc1`, the growth rises from 40.5% to 89.7%.

Going from `CC1(C)NC2=C(C(Nc3cccnc3)N1)C(c1ccc([N+](=O)[O-])cc1)C(C(=O)c1ccc(N=[N+]=[N-])cc1)O2` (configuration not stated) to `Cc1ccc(S(=O)(=O)Nc2ccc(-c3cc(-c4cccc(F)c4)c(C#N)c(=O)[nH]3)cc2)cc1`, the growth falls from 105% to 79.6%.

Going from `COc1ccc(C2C(C#N)=C(N)Oc3c2sc2c(F)cccc32)cc1` (configuration not stated) to `N#CC1=C(N)Oc2c(c(N)nn2-c2ccccc2)C1c1ccc(Cl)cc1` (configuration not stated), the growth rises from 76% to 87.2%.

Going from `CCCCC/C(=C\c1ccccc1)C1OC(C)C(C)O1` (configuration not stated) to `Brc1cnc2[nH]cc(-c3nnc(-c4ccccc4)o3)c2c1`, the growth falls from 83.4% to 66.4%.

Compared with `COc1ccc2c(c1)c(-c1nc(-c3c[nH]c4ncccc34)cs1)cn2CCNC(=O)OC(C)(C)C`, `COc1ccc2[nH]c(-c3ccc(Cl)cc3)cc(=O)c2c1` is higher in growth: 72% for the first, 97.6% for the second.

Compared with `COc1cc(/C=C/c2cc(/C=C/c3ccc(O)c(OC)c3)n(-c3ccccc3)c(=O)n2)ccc1O`, `COc1cc2c(cc1-c1c(C)noc1C)ncc1nc(C3CCCCC3)n([C@@H](C)COC(F)F)c12` is lower in growth: 80.2% for the first, 55.5% for the second.

First: CCN1CCN(C(=O)[C@]23CC[C@@H](C)[C@H](C)[C@H]2C2=CC[C@@H]4[C@@]5(C)C/C(=C/c6cccc(OC)c6OC)C(=O)C(C)(C)[C@@H]5CC[C@@]4(C)[C@]2(C)CC3)CC1
Second: C=C(C)[C@@H]1CC[C@]2(CN)CC[C@]3(C)[C@H](CC[C@@H]4[C@@]5(C)CCC(=O)NC(C)(C)[C@@H]5CC[C@]43C)[C@@H]12
The growth of the first is lower: 46.2% for the first, 88.1% for the second.

Going from `CC(=O)OC[C@]12CC[C@@H](/C(C)=N/O)[C@@H]1[C@H]1CC[C@@H]3[C@@]4(C)CCCNC(C)(C)[C@@H]4CC[C@@]3(C)[C@]1(C)CC2` to `CC1(C)[C@@H](O)CC[C@]2(C)[C@H]3CC[C@@H]4[C@H]5[C@H](C(=O)/C=C/c6ccc(C(F)(F)F)cc6)CC[C@]5(CO)CC[C@@]4(C)[C@]3(C)CC[C@@H]12`, the growth falls from 88.5% to 30%.

In the case of `O=C1/C(=C\C(Cl)=C/c2ccc([N+](=O)[O-])cc2)SC(=S)N1CCc1ccc(O)cc1`, the growth is reported as -63.3% (active).
With `CCNCCCn1c2c(c3ccc([N+](=O)[O-])cc3c1=O)C(=O)c1cc(OC)cnc1-2` the growth was -44% (active).
In the case of `CCN1CCN(C(=O)[C@]23CCC(C)(C)C[C@@H]2C2=CC[C@@H]4[C@@]5(C)C/C(=C/c6ccncc6)C(=O)C(C)(C)[C@@H]5CC[C@@]4(C)[C@]2(C)CC3)CC1`, the growth is reported as -42.8% (active).
